Only a selection was taken, and the strongest signals are over-represented in it overall.
Assays:
Test in all cases: glycan array binding signal (z-score within array); higher = stronger binding
Conditions in all cases: glycan notation: IUPAC condensed, linker removed
[1] = molecular target: Fuc(a1-2)Gal(b1-3)GalNAc
Procedure, shortened: (§1)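 From the Consortium for Functional Glycomics database, 3228 arrays were curated, keeping only those whose protein sequence was available. Binding is given as a within-array Z-score averaged across arrays sharing a protein sequence and across linkers. Negative Z-scores can be read as non-binding.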

[2] = molecular target: Fuc(a1-2)Gal(b1-3)GlcNAc(b1-2)Man(a1-3)[Fuc(a1-2)Gal(b1-3)GlcNAc(b1-2)Man(a1-6)]Man(b1-4)GlcNAc(b1-4)GlcNAc
Procedure, shortened: as §1

[3] = molecular target: Fuc(a1-2)Gal(b1-3)[Fuc(a1-4)]GlcNAc(b1-3)[Gal(b1-4)GlcNAc(b1-6)]Gal(b1-4)Glc
Procedure, shortened: as §1

[4] = molecular target: Fuc(a1-2)Gal(b1-4)GlcNAc(b1-2)Man(a1-3)[Fuc(a1-2)Gal(b1-4)GlcNAc(b1-2)Man(a1-6)]Man(b1-4)GlcNAc(b1-4)[Fuc(a1-6)]GlcNAc
Procedure, shortened: as §1

[5] = molecular target: Fuc(a1-2)Gal(b1-4)GlcNAc(b1-3)Gal(b1-4)GlcNAc(b1-2)Man(a1-3)[Fuc(a1-2)Gal(b1-4)GlcNAc(b1-3)Gal(b1-4)GlcNAc(b1-2)Man(a1-6)]Man(b1-4)GlcNAc(b1-4)GlcNAc
Procedure, shortened: as §1

[6] = molecular target: Fuc(a1-2)Gal(b1-4)[Fuc(a1-3)]GlcNAc(b1-3)Gal(b1-4)[Fuc(a1-3)]GlcNAc
Procedure, shortened: as §1

[7] = molecular target: Fuc(a1-2)[Gal(a1-3)]Gal(b1-3)GlcNAc(b1-2)Man(a1-3)[Fuc(a1-2)[Gal(a1-3)]Gal(b1-3)GlcNAc(b1-2)Man(a1-6)]Man(b1-4)GlcNAc(b1-4)[Fuc(a1-6)]GlcNAc
Procedure, shortened: as §1

[8] = molecular target: Fuc(a1-2)[Gal(a1-3)]Gal(b1-4)GlcNAc(b1-2)Man(a1-3)[Fuc(a1-2)[Gal(a1-3)]Gal(b1-4)GlcNAc(b1-2)Man(a1-6)]Man(b1-4)GlcNAc(b1-4)GlcNAc
Procedure, shortened: as §1

[9] = molecular target: Fuc(a1-2)[GalNAc(a1-3)]Gal(b1-3)GlcNAc(b1-3)GalNAc
Procedure, shortened: as §1

[10] = molecular target: Fuc(a1-2)[GalNAc(a1-3)]Gal(b1-4)GlcNAc(b1-2)Man(a1-3)[Fuc(a1-2)[GalNAc(a1-3)]Gal(b1-4)GlcNAc(b1-2)Man(a1-6)]Man(b1-4)GlcNAc(b1-4)[Fuc(a1-6)]GlcNAc
Procedure, shortened: as §1

[11] = molecular target: Fuc(a1-2)[GalNAc(a1-4)]Gal(b1-4)GlcNAc
Procedure, shortened: as §1

[12] = molecular target: Fuc(a1-3)GlcNAc
Procedure, shortened: as §1

[13] = molecular target: Gal(a1-2)Gal
Procedure, shortened: as §1

[14] = molecular target: Gal(a1-3)Gal(b1-3)GlcNAc
Procedure, shortened: as §1

[15] = molecular target: Gal(a1-3)Gal(b1-3)GlcNAc(b1-2)Man
Procedure, shortened: as §1

[16] = molecular target: Gal(a1-3)Gal(b1-3)GlcNAc(b1-6)GalNAc
Procedure, shortened: as §1

[17] = molecular target: Gal(a1-3)Gal(b1-4)Glc
Procedure, shortened: as §1

[18] = molecular target: Gal(a1-3)Gal(b1-4)GlcNAc(b1-6)GalNAc
Procedure, shortened: as §1

[19] = molecular target: Gal(a1-3)GalNAc
Procedure, shortened: as §1

[20] = molecular target: Gal(b1-3)GalNAc(a1-3)[Fuc(a1-2)]Gal(b1-4)Glc
Procedure, shortened: as §1

[21] = molecular target: Gal(b1-3)GlcNAc(b1-3)Gal(b1-4)GlcNAc(b1-3)Gal(b1-4)GlcNAc(b1-2)[Gal(b1-3)GlcNAc(b1-3)Gal(b1-4)GlcNAc(b1-3)Gal(b1-4)GlcNAc(b1-6)]Man(a1-6)[Gal(b1-3)GlcNAc(b1-3)Gal(b1-4)GlcNAc(b1-3)Gal(b1-4)GlcNAc(b1-2)Man(a1-3)]Man(b1-4)GlcNAc(b1-4)[Fuc(a1-6)]GlcNAc
Procedure, shortened: as §1

[22] = molecular target: Gal(b1-4)GalNAc(a1-3)[Fuc(a1-2)]Gal(b1-4)GlcNAc
Procedure, shortened: as §1

[23] = molecular target: Gal(b1-4)GlcNAc(b1-2)Man(a1-6)[Man(a1-3)]Man(b1-4)GlcNAc(b1-4)GlcNAc
Procedure, shortened: as §1

[24] = molecular target: Gal(b1-4)GlcNAc(b1-3)Gal(b1-4)GlcNAc(b1-3)Gal(b1-4)GlcNAc(b1-2)Man(a1-3)[Gal(b1-4)GlcNAc(b1-3)Gal(b1-4)GlcNAc(b1-3)Gal(b1-4)GlcNAc(b1-2)Man(a1-6)]Man(b1-4)GlcNAc(b1-4)GlcNAc
Procedure, shortened: as §1

[25] = molecular target: Gal(b1-4)GlcNAc(b1-3)Gal(b1-4)GlcNAc(b1-3)Gal(b1-4)GlcNAc(b1-3)Gal(b1-4)GlcNAc(b1-2)Man(a1-3)[Gal(b1-4)GlcNAc(b1-3)Gal(b1-4)GlcNAc(b1-3)Gal(b1-4)GlcNAc(b1-3)Gal(b1-4)GlcNAc(b1-2)Man(a1-6)]Man(b1-4)GlcNAc(b1-4)[Fuc(a1-6)]GlcNAc
Procedure, shortened: as §1

[26] = molecular target: Gal(b1-4)GlcNAc(b1-3)Gal(b1-4)GlcNAc(b1-3)Gal(b1-4)GlcNAc(b1-3)Gal(b1-4)GlcNAc(b1-3)Gal(b1-4)GlcNAc(b1-3)Gal(b1-4)GlcNAc(b1-2)Man(a1-3)[Gal(b1-4)GlcNAc(b1-3)Gal(b1-4)GlcNAc(b1-3)Gal(b1-4)GlcNAc(b1-3)Gal(b1-4)GlcNAc(b1-3)Gal(b1-4)GlcNAc(b1-3)Gal(b1-4)GlcNAc(b1-2)Man(a1-6)]Man(b1-4)GlcNAc(b1-4)GlcNAc
Procedure, shortened: as §1

[27] = molecular target: Gal(b1-4)GlcNAc(b1-3)Gal(b1-4)GlcNAc(b1-3)GalNAc
Procedure, shortened: as §1

[28] = molecular target: Gal(b1-4)GlcNAc(b1-3)GalNAc
Procedure, shortened: as §1

[29] = molecular target: Gal(b1-4)GlcNAc(b1-6)[Gal(b1-4)GlcNAc(b1-3)]GalNAc
Procedure, shortened: as §1

[30] = molecular target: Gal(b1-4)GlcNAc6P
Procedure, shortened: as §1

B1: CPA (Cicer arietinum) (protein)
chain: MAFSYLNLVLVTLTTLFFLQTTKVKSQKSVSFHITNFTISRPSITLQGTAEFLPNVLLLNDIEHPVFVVGRALYSKPITLWNNKTGKVASFVTSFTFDVQDLKKTVPGHGLVFFLAPSGSEIPFSSDGGNLGVVDGKNAFNRFVGVEFDNFVNSWDPKYSHVGINVNSLISTKTVKWNRVSGELVKVSIVYDSVSTTLTVIVTYKNGQISILSQLVDLKAVLPDTVNIGFSASTTLVSPRQLHNIHSWSFTSTFET
[1]
  glycan array binding signal (z-score): -0.424
[2]
  glycan array binding signal (z-score): 3.79
[3]
  glycan array binding signal (z-score): -0.072
[4]
  glycan array binding signal (z-score): 0.297
[5]
  glycan array binding signal (z-score): 0.012
[6]
  glycan array binding signal (z-score): -0.681
[7]
  glycan array binding signal (z-score): -0.184
[8]
  glycan array binding signal (z-score): 0.562
[9]
  glycan array binding signal (z-score): 3.66
[10]
  glycan array binding signal (z-score): 0.023
[11]
  glycan array binding signal (z-score): 1.3
[12]
  glycan array binding signal (z-score): -0.573
[13]
  glycan array binding signal (z-score): -0.045
[14]
  glycan array binding signal (z-score): 0.134
[15]
  glycan array binding signal (z-score): -0.562
[16]
  glycan array binding signal (z-score): -0.42
[17]
  glycan array binding signal (z-score): 0.092
[18]
  glycan array binding signal (z-score): -0.23
[19]
  glycan array binding signal (z-score): -0.121
[20]
  glycan array binding signal (z-score): -0.568
[21]
  glycan array binding signal (z-score): 3.59
[22]
  glycan array binding signal (z-score): -0.399
[23]
  glycan array binding signal (z-score): -0.041
[24]
  glycan array binding signal (z-score): 4.32
[25]
  glycan array binding signal (z-score): 0.005
[26]
  glycan array binding signal (z-score): 3.7
[27]
  glycan array binding signal (z-score): 3.36
[28]
  glycan array binding signal (z-score): -0.24
[29]
  glycan array binding signal (z-score): 3.6
[30]
  glycan array binding signal (z-score): 5.14

Source: the supplement of paper PMC8728848
